PubChem BioAssay AID1159580 (chemical genetic matrix, 2015)
Hit rate of the full screen: of about 5,500 compounds, about 2,000 (36%) were called active. Inconclusive results (about 18%) are left out. No stated cut-off is given here; in the data, active means normalized growth mostly below about 0.91 (no sharp cut-off); inconclusive means no clear call, values can overlap the other calls; inactive means mostly above about 0.92. The list shows a part of the results.

Test: chemical genetic growth profiling, strain panel (AID 1159580);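 further: tested at 20 µM; growth read once vehicle control cultures reached saturation at 30 °C; 1 = growth at the plate median or of vehicle wells; lower values mean less growth of the strain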
Conditions: S. cerevisiae deletion strains, growth OD
[1] = locus YAL021C, strain ccr4, hits give low values
[2] = locus YAL026C, strain drs2, hits give low values
[3] = locus YAL030W, strain snc1, hits give low values
[4] = locus YBL061C, strain skt5, hits give low values
[5] = locus YBR009C, strain hhf1, hits give low values
[6] = locus YBR023C, strain chs3, hits give low values
[7] = locus YBR171W, strain sec66, hits give low values
[8] = locus YBR231C, strain swc5, hits give low values
[9] = locus YBR279W, strain paf1, hits give low values
[10] = locus YCL011C, strain gbp2, hits give low values
[11] = locus YCL016C, strain dcc1, hits give low values
[12] = locus YCL061C, strain MRC1, hits give low values
[13] = locus YCL069W, strain vba3, hits give low values
[14] = locus YCR088W, strain abp1, hits give low values
[15] = locus YDL005C, strain med2, hits give low values
[16] = locus YDL040C, strain nat1, hits give low values
[17] = locus YDR001C, strain nth1, hits give low values
[18] = locus YDR069C, strain doa4, hits give low values
[19] = locus YDR137W, strain rgp1, hits give low values
[20] = locus YDR159W, strain sac3, hits give low values
[21] = locus YDR297W, strain sur2, hits give low values
[22] = locus YDR334W, strain swr1, hits give low values
[23] = locus YDR335W, strain msn5, hits give low values
[24] = locus YDR392W, strain spt3, hits give low values
[25] = locus YEL003W, strain gim4, hits give low values
[26] = locus YEL037C, strain rad23, hits give low values
[27] = locus YEL061C, strain CIN8 (second series), hits give low values
[28] = locus YER015W, strain faa2, hits give low values
[29] = locus YER016W, strain bim1, hits give low values
[30] = locus YER111C, strain swi4, hits give low values
[31] = locus YER155C, strain BEM2 (second series), hits give low values
[32] = locus YFR010W, strain ubp6, hits give low values
[33] = locus YGL167C, strain pmr1, hits give low values
[34] = locus YGL173C, strain kem1, hits give low values
[35] = locus YGL227W, strain vid30, hits give low values
[36] = locus YGL240W, strain doc1, hits give low values
[37] = locus YGL253W, strain hxk2, hits give low values
[38] = locus YHR013C, strain ard1, hits give low values
[39] = locus YHR027C, strain rpn1, hits give low values
[40] = locus YHR142W, strain chs7, hits give low values
[41] = locus YJL092W, strain hpr5, hits give low values
[42] = locus YJL095W, strain BCK1 (second series), hits give low values
[43] = locus YJL115W, strain asf1, hits give low values
[44] = locus YJL129C, strain trk1, hits give low values
[45] = locus YJL154C, strain vps35, hits give low values
[46] = locus YJL164C, strain tpk1, hits give low values
[47] = locus YJL166W, strain qcr8, hits give low values
[48] = locus YJL187C, strain SWE1, hits give low values
[49] = locus YKL160W, strain elf1, hits give low values
[50] = locus YKR026C, strain gcn3, hits give low values
[51] = locus YKR091W, strain srl3, hits give low values
[52] = locus YLL001W, strain dnm1, hits give low values
[53] = locus YLL026W, hits give low values
[54] = locus YLL041C, strain sdh2, hits give low values
[55] = locus YLR027C, strain aat2, hits give low values
[56] = locus YLR221C, strain rsa3, hits give low values
[57] = locus YLR258W, strain gsy2, hits give low values
[58] = locus YLR262C, strain YPT6 (second series), hits give low values
[59] = locus YLR320W, strain mms22, hits give low values
[60] = locus YLR342W, strain FKS1, hits give low values
[61] = locus YLR357W, strain rsc2, hits give low values
[62] = locus YLR370C, strain arc18, hits give low values
[63] = locus YLR384C, strain iki3, hits give low values
[64] = locus YML120C, strain ndi1, hits give low values
[65] = locus YMR058W, strain fet3, hits give low values
[66] = locus YMR125W, strain sto1, hits give low values
[67] = locus YMR129W, hits give low values
[68] = locus YMR205C, strain PFK2, hits give low values
[69] = locus YMR231W, strain pep5, hits give low values
[70] = locus YNL071W, strain lat1, hits give low values
[71] = locus YNL209W, strain ssb2, hits give low values
[72] = locus YNL248C, strain rpa49, hits give low values
[73] = locus YNL322C, strain KRE1 (second series), hits give low values
[74] = locus YNR049C, strain mso1, hits give low values
[75] = locus YOR001W, strain rrp6, hits give low values
[76] = locus YOR070C, strain gyp1, hits give low values
[77] = locus YOR080W, strain dia2, hits give low values
[78] = locus YOR083W, strain WHI5, hits give low values
[79] = locus YOR106W, strain vam3, hits give low values
[80] = locus YOR265W, strain rbl2, hits give low values
[81] = locus YOR270C, strain vph1, hits give low values
[82] = locus YOR290C, strain snf2, hits give low values
[83] = locus YPL051W, strain arl3, hits give low values
[84] = locus YPL078C, strain atp4, hits give low values
[85] = locus YPL106C, strain sse1, hits give low values
[86] = locus YPL240C, strain hsp82, hits give low values

Measured: normalized growth

CC12CCC(O)CC1CCc1ccccc12 (configuration not stated)
active: [24] 0.634 | [58] 0.826
inactive: [1] 0.993 | [2] 0.972 | [3] 0.982 | [4] 0.967 | [5] 0.932 | [6] 0.967 | [7] 0.938 | [8] 0.998 | [9] 0.981 | [10] 0.981 | [11] 0.977 | [12] 0.967 | [13] 0.974 | [14] 0.978 | [15] 0.97 | [16] 0.979 | [17] 0.971 | [18] 0.984 | [19] 0.871 | [20] 0.936 | locus YDR195W, strain ref2 1 | [21] 0.971 | [22] 0.989 | [23] 0.972 | [25] 0.96 | [26] 0.98 | [27] 0.964 | [28] 0.983 | [29] 0.969 | [30] 0.96 | [31] 0.944 | [32] 0.979 | [33] 0.962 | [34] 0.957 | [35] 0.961 | [36] 0.901 | [37] 0.969 | [38] 0.974 | [39] 0.991 | [40] 0.973 | [41] 0.983 | [42] 0.99 | [43] 0.977 | [44] 0.92 | [45] 0.99 | [46] 0.968 | [47] 0.946 | [48] 0.971 | [49] 0.993 | [50] 0.954 | [51] 0.969 | [52] 0.991 | [53] 0.982 | [54] 0.974 | [55] 0.984 | [56] 0.98 | [57] 0.968 | [59] 0.906 | [60] 0.965 | [61] 0.935 | [62] 0.969 | [63] 0.993 | [64] 0.955 | [65] 0.97 | [66] 1 | [67] 0.961 | [68] 0.902 | [69] 0.988 | [70] 0.959 | [71] 0.988 | [72] 0.985 | [73] 0.959 | [74] 0.971 | [75] 0.967 | [76] 0.973 | [77] 0.968 | [78] 0.99 | [79] 0.966 | [80] 0.992 | [81] 0.94 | [82] 0.898 | [83] 0.986 | [84] 0.973 | [85] 1.01 | [86] 0.991

CC1CC(OC(=O)c2ccccc2O)CC(C)(C)C1 (configuration not stated)
inactive: [1] 0.977 | [2] 0.989 | [3] 0.985 | [4] 0.97 | [5] 0.914 | [6] 0.974 | [7] 0.987 | [8] 0.961 | [9] 0.98 | [10] 0.969 | [11] 0.991 | [12] 0.983 | [13] 0.987 | [14] 0.99 | [15] 0.968 | [16] 0.983 | [17] 0.984 | [18] 0.943 | [19] 0.922 | [20] 0.977 | locus YDR195W, strain ref2 0.968 | [21] 0.973 | [22] 0.985 | [23] 0.992 | [24] 0.89 | [25] 0.974 | [26] 0.987 | [27] 0.965 | [28] 0.975 | [29] 0.982 | [30] 0.985 | [31] 0.982 | [32] 0.971 | [33] 0.962 | [34] 0.967 | [35] 0.978 | [36] 0.933 | [37] 1 | [38] 0.865 | [39] 0.989 | locus YHR030C, strain SLT2, hits give low values 0.94 | locus YHR079C, strain IRE1, hits give low values 0.958 | [40] 0.978 | [41] 0.985 | [42] 0.993 | locus YJL095W, strain BCK1, hits give low values 1.01 | [43] 1 | [44] 0.896 | [45] 0.987 | [46] 0.97 | [47] 0.943 | [48] 0.974 | locus YJR066W, strain TOR1, hits give low values 0.943 | [49] 0.993 | [50] 0.953 | [51] 0.981 | [52] 1.01 | [53] 0.98 | [54] 0.989 | [55] 0.972 | locus YLR113W, strain HOG1, hits give low values 1 | [56] 0.925 | [57] 0.97 | [58] 0.904 | [59] 0.952 | [60] 0.949 | [61] 0.975 | [62] 0.978 | [63] 0.997 | [64] 0.987 | [65] 0.981 | [66] 0.975 | [67] 0.998 | [68] 0.906 | [69] 1 | [70] 0.974 | locus YNL183C, strain NPR1, hits give low values 0.947 | [71] 0.983 | [72] 0.989 | [73] 0.99 | [74] 0.982 | [75] 0.996 | [76] 0.989 | [77] 0.968 | [78] 1 | [79] 0.951 | locus YOR231W, strain MKK1, hits give low values 0.958 | [80] 0.989 | [81] 0.977 | [82] 0.915 | [83] 1.01 | [84] 0.995 | [85] 0.974 | [86] 0.958 | locus YPL256C, strain CLN2, hits give low values 0.94
